Results taken from the supplement of paper PMC6555819.

Columns and labels:
Assay in all cases: PBM binding z-score (relative to random genomic background probes); higher = stronger binding; sequences stand for … in GC…GCGATTGACAGCGTAGAATGAAGG
[1] = system: FXR:RXRa (NR concentration 270 nM, RXRa partner concentration 90 nM)
Summary of the method: (§1)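 Each nuclear receptor dimer, without ligand, was incubated for 1 h on custom Agilent 4×180K protein-binding microarrays. Binding was detected with antibodies against each partner (one per run), and scanned fluorescence was regression-normalized. The binding z-scores are referenced to random human genomic background probes.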

[2] = system: LXRa:RXRa (NR concentration 270 nM, RXRa partner concentration 90 nM)
Summary of the method: as §1

[3] = system: LXRa homodimer (NR concentration 270 nM)
Summary of the method: as §1

[4] = system: LXRb:RXRa (NR concentration 270 nM, RXRa partner concentration 90 nM)
Summary of the method: as §1

[5] = system: LXRb homodimer (NR concentration 270 nM)
Summary of the method: as §1

[6] = system: PPARa:RXRa (NR concentration 270 nM, RXRa partner concentration 90 nM)
Summary of the method: as §1

[7] = system: PPARg:RXRa (NR concentration 180 nM, RXRa partner concentration 90 nM)
Summary of the method: as §1

[8] = system: PPARg:RXRa 270nM:90nM, anti-RXR (NR concentration 270 nM, RXRa partner concentration 90 nM)
Summary of the method: as §1

[9] = system: PPARg:RXRa 30nM:10nM, anti-RXR (NR concentration 30 nM, RXRa partner concentration 10 nM)
Summary of the method: as §1

[10] = system: PPARg:RXRa 90nM:30nM, anti-RXR (NR concentration 90 nM, RXRa partner concentration 30 nM)
Summary of the method: as §1

[11] = system: PPARg:RXRa DBDmut IVT, anti-RXR (DBD mutation: RXRa K156A/R161A, NR concentration 270 nM, RXRa partner concentration 90 nM)
Summary of the method: as §1

[12] = system: PPARg:RXRa IVT, anti-PPARg (NR concentration 270 nM, RXRa partner concentration 90 nM)
Summary of the method: as §1

[13] = system: PPARg DBDmut:RXRa IVT, anti-PPARg (DBD mutation: PPARg1 K132A/R137A, NR concentration 270 nM, RXRa partner concentration 90 nM)
Summary of the method: as §1

[14] = system: PPARg DBDmut IVT, anti-PPARg (DBD mutation: PPARg1 K132A/R137A, NR concentration 270 nM)
Summary of the method: as §1

[15] = system: PPARg homodimer (NR concentration 180 nM)
Summary of the method: as §1

[16] = system: PXR:RXRa (NR concentration 270 nM, RXRa partner concentration 90 nM)
Summary of the method: as §1

[17] = system: PXR homodimer (NR concentration 270 nM)
Summary of the method: as §1

[18] = system: RARa:RXR (NR concentration 270 nM, RXRa partner concentration 90 nM)
Summary of the method: as §1

[19] = system: RARa homodimer (NR concentration 270 nM)
Summary of the method: as §1

[20] = system: RARb:RXRa (NR concentration 270 nM, RXRa partner concentration 90 nM)
Summary of the method: as §1

Row | Sequence | PBM binding z-score [1] | PBM binding z-score [2] | PBM binding z-score [3] | PBM binding z-score [4] | PBM binding z-score [5] | PBM binding z-score [6] | PBM binding z-score [7] | PBM binding z-score [8] | PBM binding z-score [9] | PBM binding z-score [10] | PBM binding z-score [11] | PBM binding z-score [12] | PBM binding z-score [13] | PBM binding z-score [14] | PBM binding z-score [15] | PBM binding z-score [16] | PBM binding z-score [17] | PBM binding z-score [18] | PBM binding z-score [19] | PBM binding z-score [20]
1 | CCTCGGAGGACAGAAGGTGAGAGCTGTCCGCTTT | 0.177 | 0.159 | -0.939 | -0.679 | -0.923 | -0.0914 | -0.442 | -0.325 | -0.929 | -0.465 | -0.327 | 0.0317 | -1.56 | -1.59 | 0.19 | -0.301 | -0.684 | 0.317 | -0.413 | 1.09
2 | CGAACGAGGGCCTGAGTTGATAGCAAATGCCGAT | -0.571 | -0.754 | -0.624 | -0.612 | -0.92 | -0.663 | 0.336 | -0.582 | -0.305 | -0.468 | -0.653 | -0.278 | -0.385 | -0.392 | -1.19 | -0.457 | -0.641 | -0.337 | -0.966 | -0.393
3 | GCTATTAGTTCAAAGGGCAACCGAATGATTCTCG | 2.78 | 2.89 | 0.929 | 2.17 | 0.2 | 3.79 | 4.51 | 5.96 | 5.32 | 6.42 | 0.957 | 1.81 | 0.146 | 0.19 | 2.2 | 3.21 | 1.29 | 4.32 | 1.11 | 3.3
4 | TCAGACAGGTGAAGGTAACTCAAGTACGCAGTCG | 1.22 | 2.77 | 0.105 | 1.47 | 0.174 | 1.33 | 0.828 | 2.07 | 4.18 | 3.03 | 2.91 | 0.867 | 0.154 | -0.232 | 0.845 | 0.794 | 0.336 | 0.988 | 0.423 | 1.14
5 | CCTCGGAGGACAACAGGAGGTCAGGGCTGCCAGA | 1.17 | 1.84 | 1.45 | 1.14 | -0.784 | 2.09 | 0.517 | 0.522 | -0.226 | 0.18 | -0.161 | 0.479 | -0.962 | -1.94 | 1.52 | 2.11 | 0.134 | 2.83 | 0.694 | 3.01
6 | GCTATTAATTGAAAGGGCAACCGAATGATTCTCG | 0.000102 | 0.439 | 1.02 | 0.408 | -0.192 | 1.08 | 0.608 | 0.921 | -0.0129 | 0.592 | 0.162 | 0.122 | -0.051 | -0.0832 | 1.66 | 0.52 | 1.04 | 0.517 | 2.31 | 2.02
7 | CCTTACGGGTCAATGTTATAGCACGGGTGGTACG | 4.09 | 2.96 | 0.175 | 2.61 | 0.428 | 3.96 | 3 | 3.22 | 1.1 | 2.16 | 1.71 | 2.59 | 0.14 | 0.289 | 1.3 | 2.45 | -0.0609 | 3.35 | 0.558 | 3.57
8 | CCTACCGGGCCAAAGGTCATTGATTCCAATGCTC | 4.82 | 5.29 | 3.7 | 4.97 | 0.797 | 5.89 | 9.76 | 9.09 | 7.65 | 9.83 | 0.996 | 4.7 | -0.596 | -1.68 | 3.08 | 5.32 | 1.52 | 6.45 | 0.836 | 4.35
9 | CGTCCAAGCTCATAGGAGGTCAGTGAAGACAGAT | 0.888 | 1.51 | 1.08 | 1.33 | -0.0875 | 1.92 | 0.491 | 0.292 | -0.158 | 0.173 | 0.199 | 0.722 | -0.21 | -0.262 | 1.08 | 1.59 | 0.494 | 1.79 | 0.761 | 2.03
10 | CGAACTAGGTCAAGGACAGTGATTCTCCGCACGC | 3.46 | 2.21 | 0.289 | 1.56 | -0.542 | 4.8 | 7.19 | 6.34 | 3.52 | 5.66 | 8.31 | 8.3 | 2.89 | 2.07 | 1.69 | 1.37 | -0.0135 | 2.28 | 0.11 | 4.21
11 | TCTAGTTGGTCACGGAGGTTACACACGACGGGTA | 1.01 | 1.19 | 0.54 | 1.12 | 0.211 | 1.96 | 1.7 | 2.35 | 3.22 | 2.73 | 2.33 | 2.95 | 0.625 | 0.671 | 1.64 | 1.53 | 0.58 | 1.77 | 0.623 | 2.42
12 | GGAACGAGGGCATTCCAGTTGATAGCATGGCGAT | 1.15 | 1.43 | -0.298 | 0.454 | -0.264 | 1.42 | 0.909 | 0.848 | -0.214 | 0.301 | 3.02 | 2.32 | 0.37 | -0.74 | 0.527 | 2.19 | 0.706 | 0.917 | -0.491 | 1.81
13 | AATACAGGGTCACTAGGCCAGCGTAGGTACGAAT | 6.02 | 4.76 | 0.904 | 3.93 | 0.853 | 5.62 | 7.64 | 6.28 | 3.54 | 5.52 | 4.14 | 5.63 | 1.74 | 1 | 1.64 | 3.02 | 0.293 | 3.54 | 0.674 | 4.17
